Screens (PubChem)
SARS PLpro yeast – SARS-CoV PLP inhibition in yeast; Potency, µM (titrated, usually from 32.9 µM), inactives show top-dose activity, positive = growth rescue, hits mostly activators; 330,000 compounds, 0.19% hits; S. cerevisiae expressing SARS-CoV PLpro, growth rescue; calls by dose curve; also: 0% is about no effect; nearly all actives have a fitted effect of over 55% in size
Pf growth 96h – P. falciparum growth inhibition at 96 hours; P. falciparum luciferase reporter growth, 96 h; Potency, µM (highest dose often 28.7 µM), without a hit: at the top dose activity change, negative = inhibition, hits mostly inhibitors; 320,000 compounds, 6.9% hits; AID 504834; also: % is scaled to controls: 0 for no effect and ±100 for the full control effect
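Plates of compound plus infected erythrocytes (2% hematocrit, 0.05% parasitemia final) incubate 96 hours, 37 C, 5% CO2. Detection reagent added; reduced luminescence from the parasites' luciferase reporter flags inhibition.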
Sm TGR inh – blocks Schistosoma mansoni thioredoxin glutathione reductase | Q962Y6 | purified TGR, DTNB reduction, TNB absorbance 405 nm | Potency, µM (top dose mostly 114 µM), inactives show top-dose activity change, negative = inhibition, hits mostly inhibitors | 360,000 compounds, 3% hits | AID 485364; also: % is scaled to controls: 0 for no effect and ±100 for the full control effect; nearly all actives have a fitted effect of over 60% in size
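Kinetic colorimetric format: TGR-catalysed, NADPH-driven DTNB reduction monitored via TNB absorbance. Enzyme dispensed at 20 nM; compound exposure 15 min at room temperature before reaction start.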
Pf growth 48h – inhibits P. falciparum growth in the first generation, 48 h; 310,000 compounds, 5.9% hits; Potency, µM (highest dose often 28.7 µM), for inactives: top-dose activity change, negative = inhibition, actives largely listed as inhibitors; P. falciparum luciferase growth in erythrocytes, 48 h; also: % is scaled to controls: 0 for no effect and ±100 for the full control effect
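Luciferase-expressing P. falciparum in infected erythrocytes (2% hematocrit, 0.1% parasitemia final) in RPMI 1640/0.5% Albumax were exposed to compound for 48 hours at 37 C, 5% CO2; growth read as luminescence.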
Starred values were filed as active, the others as inactive; i = inactive; ? = inconclusive; · = no result shown. Rows were chosen to be rich in hits. Some 12% of all compounds tested hit in one or more screens of this group. Unless noted, calls follow the shape of the dose curve; as a rule, active = well fitted curve in the direction sought with a large enough effect; inconclusive = small, poorly fitted or top-dose-only effect, or another doubt; inactive = no such curve, though single readings can be large; an effect the other way counts as inactive or inconclusive. Potency is read from the fitted curve at half-maximal effect.

SMILES	SARS PLpro yeast	Pf growth 96h	Sm TGR inh	Pf growth 48h
C/C(=N/NC(=O)NC12CC3CC(CC(C3)C1)C2)c1ccccc1	3%	0.74µM*	-4%	?
CCN(CC)c1ccc(S(=O)(=O)N2CCOCC2)cc1NC(=O)C1CC1	-1%	-8%	-13%	-4%
O=C(Nc1ccc(F)cc1)c1ccc(-n2cncn2)c([N+](=O)[O-])c1	-1%	0%	-13%	?
CN(C)c1ccc(CNC(=O)c2ccc3c(c2)N(C)C(=O)C2CCCCN32)cc1 (stereo unspecified)	·	·	-2%	·
CCC(=O)N1CCc2cc(S(=O)(=O)N3CCN(c4ccccc4Cl)CC3)ccc21	?	?	-7%	?
CCSc1nc2ccccc2n1Cc1cccc([N+](=O)[O-])c1	-1%	0%	6%	0%
COc1ccc(-c2noc(C3CC(=O)N(c4ccc5c(c4)OCCO5)C3)n2)c(OC)c1 (stereo unspecified)	·	·	6%	·
O=C1CN(C(=O)Nc2ccccc2Cl)C(c2ccccc2)c2c(sc3c2CCCC3)N1 (stereo unspecified)	·	·	3%	·
COc1ccc2c(c1OC)C(=O)OC2Nc1nc(-c2ccc(-c3ccccc3)cc2)cs1 (stereo unspecified)	-85%	i	-20%	425%
O=S(=O)(c1ccccc1)N1CCN(C2CCN(Cc3ccccc3)CC2)CC1	4%	0%	3%	0.1µM*
O=S(=O)(C(=CNc1ccccc1)S(=O)(=O)c1ccccc1)c1ccccc1	-24%	10µM*	-3%	-7%
COc1ccc(CCC(=O)NC(C)c2ccccc2)cc1OC (stereo unspecified)	-1%	-4%	-23%	-12%
Cc1ccc(N(C(=O)Cc2cccs2)C(C(=O)NC2CCCCC2)c2ccccn2)cc1C (stereo unspecified)	-26%	4.1µM*	-8%	0%
CCc1ccc2oc(=O)cc(CN3CCN(c4ccc(F)cc4)CC3)c2c1	3%	?	?	?
C#Cc1ccc([C@@H]2C=C(C(=O)NCc3nc4ccccc4[nH]3)O[C@H](OCC)[C@H]2CCCO)cc1	1%	?	-12%	?
O=C(c1ccccc1)N1CCCc2ccccc21	1%	-15%	8%	9%
COc1ccc(C2CCCN2C(=S)Nc2ccccc2C)cc1OC (stereo unspecified)	4%	?	-3%	9.3µM*
CC1Cc2ccccc2N1CC(=O)Nc1ccc(Cl)c(S(=O)(=O)N(C)C)c1 (stereo unspecified)	-2%	-54%	7%	9.3µM*
Cc1ccc(CNC(=O)c2cc3c(=O)n(C)c4ccccc4c3n2C)o1	-1%	9.3µM*	-26%	·
N#Cc1cnn2c(C(F)(F)F)cc(-c3ccccc3)nc12	-3%	236%	9%	10µM*
CCNc1ccc(Br)cc(C(=O)/C=C/c2ccc(Cl)cc2Cl)c1=O	-66%	-109%	2.2µM*	?
CCOC(=O)c1ccc(NC(=O)CC2C(=O)N(c3ccc(C)cc3)C(=O)N2C2CCCC2)cc1 (stereo unspecified)	·	·	1%	·
CC(CCc1ccccc1)NS(=O)(=O)c1ccccc1 (stereo unspecified)	-5%	138%	1%	?
COc1cc(OC)cc(-n2c(=O)c3ccccc3n(CC(=O)NCCc3ccc(OC)c(OC)c3)c2=O)c1	·	·	6%	·
Fc1ccc(Br)cc1C1C=C(c2ccc(Br)s2)Nc2ncnn21 (stereo unspecified)	-5%	131%	1.3µM*	-7%
SMILES	SARS PLpro yeast	Pf growth 96h	Sm TGR inh	Pf growth 48h
Cc1ccccc1CN1CCc2nc(Nc3ccc4c(c3)OCCO4)ncc2C1	·	·	9%	·
CC(C)NC(=O)N(C)C[C@H]1Oc2ccc(NS(=O)(=O)c3ccccc3)cc2C(=O)N([C@H](C)CO)C[C@@H]1C	-5%	·	·	·
CC(C)(C)CN1CCN(Cc2cccnc2)CC1CCO (stereo unspecified)	2%	10µM*	-18%	-13%
COc1ccc(Cn2ccc3nc(C)c(C(=O)N4CCN(c5cccc(OC)c5)CC4)cc3c2=O)cc1	·	·	-9%	·
COc1ccc(-n2cc(C(=O)OCc3ccc(F)c(F)c3)c3ccccc3c2=O)cc1	·	·	0%	·
O=C(COC(=O)c1cc(S(=O)(=O)N2CCOCC2)cs1)c1ccccc1	-1%	9.3µM*	-12%	19%
C1CC1Cc1noc(CN2CCN(C3C4CC5CC(C4)CC3C5)CC2)n1 (stereo unspecified)	0%	13µM*	-10%	20%
C=CCn1c(=O)c(C(=O)NC2CC2)c(O)c2cc(OC)c(OC)cc21	-4%	12µM*	4%	5%
CCCc1nnc2c(N(C)S(=O)(=O)c3ccc(C)cc3)nc3ccccc3n12	18%	13µM*	-13%	?
Cc1ccccc1CNS(=O)(=O)c1c(C(=O)N2CCCC2)c(C)n(C)c1C	-2%	-30%	-25%	17%
CN(C)CCNC(=O)c1onc(CSc2ccc(F)cc2)c1C(=O)NCCN(C)C	-4%	3%	-3%	13µM*
CCOC(=O)N1CCN(Cc2nc3c(c(=O)n(C)c(=O)n3C)n2Cc2cccc3ccccc23)CC1	0%	8.3µM*	-27%	12µM*
Cc1ccc(-c2[nH]ncc2/C=N/n2c(COc3ccccc3)nc3ccccc3c2=O)cc1	-6%	10µM*	-1%	12µM*
COc1cccc(NC(=O)C(=O)NCC(c2ccco2)N2CCc3ccccc3C2)c1 (stereo unspecified)	0%	?	-6%	12µM*
CN(C(=O)C1CCCN1S(=O)(=O)c1ccc(Cl)cc1)c1ccccc1 (stereo unspecified)	1%	?	-25%	?
